Our source for the inhibition values is PubChem BioAssay AID651995 (Sanford-Burnham Center for Chemical Genomics, 2013).

About 480 (19%) of roughly 2,500 compounds were called active.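 Rule for the calls: active = mean inhibition above about 25% (limit read from the data); inactive = the rest.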 The full list was thinned out, with actives kept by preference.

This assay can be described thus: Wnt3a reporter signal inhibition, confirmation, counter-screen for Gli-SUFU antagonist project, Wnt-LIGHT cells, luminescence, single concentration (AID 651995). The conditions noted are these: Wnt3a-driven luciferase reporter, at 6.25 µM, hits give high values.
For the molecule `CCOc1cccc(=NC2CCCCC2)c2c(C)[nH]c(C)c12`, the inhibition (commonly the drop in the measured response relative to a control, in per cent) is 26.5% (active).
